Results filed as inconclusive are left out. Activity calls are given as the source filed them. The calls were made as follows: active = hit-call score of the fitted dose curve at least 0.9, where 1 is the maximum; inconclusive = response in the unintended direction; inactive = score below 0.9.

This experiment can be described thus: TOX21_p53_BLA_p4_viability: Viability Assessment in the Tox21 HCT-116 p53 Agonism Beta-lactamase Assay, Phase 4 (AID 2283597).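 Also: hits lower the luminescence signal meaning cytotoxicity.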 In a few lines: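 ATP content by CellTiter-Glo luminescence, 30 min RT, read after the beta-lactamase ratio step. Cells: HCT116, 4000/well, compound added after 5 h, exposure 16 h at 37C. Signal loss = reduced viability.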
In the case of `CC1CCCNC1` (centres undefined), the result was inactive.
Regarding `O=C(O)c1c(Cl)c(Cl)c(Cl)c(Cl)c1-c1c2cc(I)c(=O)c(I)c-2oc2c(I)c(O)c(I)cc12`, the AC50 was 44.1 µM (active).
Regarding `CC(=O)C=Cc1ccco1`, the compound was called inactive.
As to `O=C(/C=C/c1cccc(F)c1)NC1CC1`, the outcome was inactive.
On the same count and under the same terms, the result for `CCOC(=O)[C@H](CCc1ccccc1)N[C@@H](C)C(=O)N1Cc2ccccc2C[C@H]1C(=O)O` reads “inactive”.
Take `CC(=O)O[C@H]1C[C@@H]2CC[C@@H]3[C@H](CC[C@@]4(C)[C@H]3C[C@H]([N+]3(C)CCCCC3)[C@@H]4OC(C)=O)[C@@]2(C)C[C@@H]1[N+]1(C)CCCCC1`: the compound was called inactive.
In the case of `Cc1c(C)c2c(c(C)c1OC(=O)CCC(=O)OCCO)CCC(C)(CCCC(C)CCCC(C)CCCC(C)C)O2` (centres undefined), the AC50 is 34.6 µM (active).
`COc1ccc(OC)c(NC(=O)CC(C)=O)c1`: the compound was called inactive.
For the compound `CC1=C(/C=C/C(C)=C/C=C/C(C)=C/C=C/C=C(C)/C=C/C=C(C)/C=C/C2=C(C)C[C@@H](O)CC2(C)C)C(C)(C)C[C@H](O)C1`, the AC50 was 36.6 µM (active).
For the compound `CC(=O)c1ccc2c(c1)N(CCCN1CCC(CCO)CC1)c1ccccc1S2`, the compound was classed as inactive.
As to `Brc1ccccc1-c1ccccc1`, the compound was called inactive.
Consider `CNc1cc(OC)c(C(=O)N[C@H]2CCN(Cc3ccccc3)[C@H]2C)cc1Cl`, for which the result was inactive.
For the compound `O=C1c2c(O)ccc([N+](=O)[O-])c2C(=O)c2c([N+](=O)[O-])ccc(O)c21`, the AC50 was 11.7 µM (active).
With `Cc1cc(CC(C)CC(C)(C)C)n(O)c(=O)c1` (centres undefined) (tested in a mixture with another compound), the AC50 was 34.1 µM (active).

What is called AC50 is the midpoint of the concentration-response curve, whichever way the signal moves.

The values are drawn from PubChem BioAssay (EPA / NIEHS).
